Data on 34 compounds can be found in PubChem BioAssay (NCATS).

The structures appear in SMILES notation. Results filed as inconclusive are left out. Activity calls are given as the source filed them. Unless noted, calls follow the shape of the dose curve; as a rule, active = well fitted curve in the direction sought with a large enough effect; inconclusive = small, poorly fitted or top-dose-only effect, or another doubt; inactive = no such curve, though single readings can be large; an effect the other way counts as inactive or inconclusive.

Test [1] addresses Tyrosine-protein phosphatase non-receptor type substrate 1 (Homo sapiens) + Leukocyte surface antigen CD47 (Homo sapiens) (UniProt P78324+Q08722). Kind of test: CD47-SIRPalpha protein protein interaction - Alpha assay qHTS validation (AID 1347059).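 Also: bead proximity luminescence from CD47 binding SIRPalpha after compound preincubation with SIRPalpha.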 In short, it runs like this:
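Binding is measured by AlphaScreen proximity: Ni-NTA acceptor beads capture His-CD47, streptavidin donor beads capture biotin-SIRPalpha. Each of three additions (SIRPalpha with compound, CD47, beads) incubates 30 min at room temperature protected from light.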
(In general: In qHTS, concentration-response curves come from the screen itself.)

Test [2] is described as follows: qHTS for Inhibitors of the Functional Ribonucleoprotein Complex (vRNP) of Lassa (LASV) Arenavirus: LASV Primary Screen - GLuc reporter signal (AID 1347082; calls by dose curve; tested in HEK293 reporter line; also: series mostly up to about 57 µM; nearly all actives have a fitted effect of over 60% in size).
The nature of test [3]: qHTS for Inhibitors of the Functional Ribonucleoprotein Complex (vRNP) of Lassa (LASV) Arenavirus: Viability assay - alamar blue signal for LASV Primary Screen (AID 1347083; calls by dose curve; tested in HEK293 reporter line; also: nearly all actives have a fitted effect of over 80% in size; also: potency is read from the fitted curve at half-maximal effect).
Test [4] in a line: qHTS for Inhibitors of the Functional Ribonucleoprotein Complex (vRNP) of Lymphocytic Choriomeningitis Arenaviruses (LCMV): Viability assay - alamar blue signal for LCMV Primary Screen (AID 1347085; calls by dose curve; tested in HEK293 reporter line; also: nearly all actives have a fitted effect of over 80% in size; also: potency is read from the fitted curve at half-maximal effect).
Test [5] addresses Nucleoprotein (Lymphocytic choriomeningitis virus (strain Armstrong)) (UniProt P09992). Kind of test: qHTS for Inhibitors of the Functional Ribonucleoprotein Complex (vRNP) of Lymphocytic Choriomeningitis Arenaviruses (LCMV): LCMV Primary Screen - GLuc reporter signal (AID 1347086; calls by dose curve; also: series mostly up to about 57 µM; nearly all actives have a fitted effect of over 70% in size).
Test [6] addresses Parathyroid hormone/parathyroid hormone-related peptide receptor (Homo sapiens) (UniProt Q03431). The test can be described thus: qHTS for PTHR1 Agonists: Optimization Screen against the NCGC LOPAC library (AID 1347079).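 Also: GloSensor cAMP luminescence in HEK-293 GP2 cells expressing human PTHR1 with IBMX.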 In short, it runs like this: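 Agonist readout: GloSensor cAMP luminescence, read after 15 min at room temperature. HEK-293-derived GP2 line carries PTHR1; compounds tested as a titration for 1 hr at 37C in presence of IBMX. M-PTH (1-15) served as control.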

Test [7] is described as follows: qHTS of pediatric cancer cell lines to identify multiple opportunities for drug repurposing: Primary screen for TC32 cells (AID 1347089). Also: nearly all actives have a fitted effect of over 60% in size. In short, it runs like this:
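Measured quantity: luminescence from CellTiter-Glo, reflecting metabolically active TC32 cells following 48 h of compound. Curves came straight from multi-point titrations, with 8 or 11 points in primary and 11 in confirmatory screening.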

Test [8] can be described thus: qHTS of pediatric cancer cell lines to identify multiple opportunities for drug repurposing: Primary screen for DAOY cells (AID 1347090). Also: series mostly up to about 46 µM; nearly all actives have a fitted effect of over 55% in size. In short, it runs like this:
(§1)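 Cell viability, CellTiter-Glo luminescence; 500-1,000 cells/well, 8- or 11-point titration, 48 h compound exposure at 37 degrees C, 5% CO2. Controls: DMSO neutral, bortezomib 2.3 µM final as positive.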

Test [9] is described as follows: qHTS of pediatric cancer cell lines to identify multiple opportunities for drug repurposing: Primary screen for A673 cells (AID 1347092). Also: nearly all actives have a fitted effect of over 45% in size. In short, it runs like this:
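Cells are plated, rested 5 h, dosed by pintool, incubated 48 h, then lysed with CellTiter-Glo and read by luminescence. DMSO is the neutral control; bortezomib at 2.3 uM final is the positive control.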

Test [10] can be described thus: qHTS of pediatric cancer cell lines to identify multiple opportunities for drug repurposing: Primary screen for SJ-GBM2 cells (AID 1347091). In short, it runs like this:
as §1

Chain of Parathyroid hormone/parathyroid hormone-related peptide receptor (Homo sapiens) (Q03431 whole entry, looked up): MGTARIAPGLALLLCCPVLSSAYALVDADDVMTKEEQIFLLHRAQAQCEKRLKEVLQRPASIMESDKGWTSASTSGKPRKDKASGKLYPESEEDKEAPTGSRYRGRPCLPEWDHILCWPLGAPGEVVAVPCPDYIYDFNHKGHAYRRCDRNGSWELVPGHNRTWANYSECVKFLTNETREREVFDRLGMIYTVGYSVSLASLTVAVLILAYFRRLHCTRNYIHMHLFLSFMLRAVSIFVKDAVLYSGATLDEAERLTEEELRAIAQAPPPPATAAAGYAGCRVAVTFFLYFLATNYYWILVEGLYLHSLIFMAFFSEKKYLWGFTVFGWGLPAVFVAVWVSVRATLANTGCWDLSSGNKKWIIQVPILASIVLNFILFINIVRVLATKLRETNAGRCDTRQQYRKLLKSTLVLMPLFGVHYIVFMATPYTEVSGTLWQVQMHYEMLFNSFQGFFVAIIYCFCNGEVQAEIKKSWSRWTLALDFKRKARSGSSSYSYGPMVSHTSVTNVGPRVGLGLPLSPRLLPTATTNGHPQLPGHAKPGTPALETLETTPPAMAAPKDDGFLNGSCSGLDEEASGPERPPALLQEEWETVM
Chain of Tyrosine-protein phosphatase non-receptor type substrate 1 (Homo sapiens) + Leukocyte surface antigen CD47 (Homo sapiens) (P78324 whole entry, looked up): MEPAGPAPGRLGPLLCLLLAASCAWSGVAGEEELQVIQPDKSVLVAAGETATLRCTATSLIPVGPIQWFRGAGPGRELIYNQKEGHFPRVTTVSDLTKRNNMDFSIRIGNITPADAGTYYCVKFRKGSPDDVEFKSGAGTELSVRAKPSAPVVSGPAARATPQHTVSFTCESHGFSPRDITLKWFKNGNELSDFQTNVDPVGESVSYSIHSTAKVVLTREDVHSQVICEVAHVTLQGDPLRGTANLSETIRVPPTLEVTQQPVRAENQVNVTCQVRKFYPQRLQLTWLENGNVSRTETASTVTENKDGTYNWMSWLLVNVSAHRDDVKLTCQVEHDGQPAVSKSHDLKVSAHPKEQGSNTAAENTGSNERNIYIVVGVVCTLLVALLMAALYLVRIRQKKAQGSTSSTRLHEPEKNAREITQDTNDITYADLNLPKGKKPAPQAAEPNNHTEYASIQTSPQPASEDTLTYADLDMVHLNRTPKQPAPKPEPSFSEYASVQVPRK
Chain of Tyrosine-protein phosphatase non-receptor type substrate 1 (Homo sapiens) + Leukocyte surface antigen CD47 (Homo sapiens) (Q08722 whole entry, looked up): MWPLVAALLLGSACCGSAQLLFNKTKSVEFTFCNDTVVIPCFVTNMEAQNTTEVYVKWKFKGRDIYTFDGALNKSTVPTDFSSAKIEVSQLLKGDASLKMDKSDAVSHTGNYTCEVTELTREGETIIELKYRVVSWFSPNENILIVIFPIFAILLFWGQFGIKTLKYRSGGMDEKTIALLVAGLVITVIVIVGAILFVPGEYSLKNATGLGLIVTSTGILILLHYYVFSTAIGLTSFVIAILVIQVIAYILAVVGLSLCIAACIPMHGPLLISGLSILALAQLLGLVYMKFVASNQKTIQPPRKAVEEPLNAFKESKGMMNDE
Chain of Nucleoprotein (Lymphocytic choriomeningitis virus (strain Armstrong)) (P09992 whole entry, looked up): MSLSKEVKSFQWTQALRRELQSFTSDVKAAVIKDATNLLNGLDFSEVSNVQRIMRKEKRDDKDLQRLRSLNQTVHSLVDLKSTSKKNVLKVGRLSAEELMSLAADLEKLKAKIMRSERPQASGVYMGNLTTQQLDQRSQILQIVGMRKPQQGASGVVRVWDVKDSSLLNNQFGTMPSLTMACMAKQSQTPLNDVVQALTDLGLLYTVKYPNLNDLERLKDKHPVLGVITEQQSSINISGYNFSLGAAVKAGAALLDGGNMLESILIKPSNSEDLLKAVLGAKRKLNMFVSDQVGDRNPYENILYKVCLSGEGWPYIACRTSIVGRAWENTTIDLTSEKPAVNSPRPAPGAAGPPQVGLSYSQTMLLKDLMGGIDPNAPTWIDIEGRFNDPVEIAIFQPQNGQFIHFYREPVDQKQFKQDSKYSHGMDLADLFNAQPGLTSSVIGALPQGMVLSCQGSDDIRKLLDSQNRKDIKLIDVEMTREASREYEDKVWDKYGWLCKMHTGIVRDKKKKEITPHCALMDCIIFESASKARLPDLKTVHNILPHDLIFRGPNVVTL

On to `CCCCCN(C)CCC(O)(P(=O)(O)O)P(=O)(O)O`, for which the result in [1] was inactive. The Potency result in test [2], in [3], in test [4] and in [5] was “inactive” each time.

Consider `Nc1nc2[nH]cc(CCc3ccc(C(=O)N[C@@H](CCC(=O)O)C(=O)O)cc3)c2c(=O)[nH]1`, for which the Potency entry in test [2] and in test [3] was “inactive” in each case.

As to `CC(=O)OC(C)OC(=O)C(C)c1ccc(-c2ccccc2)c(F)c1` (stereo not drawn), the Potency entry in [2], in [3], in [4] and in [5] was “inactive” throughout.

On to `Nc1nc(Cl)nc2c1ncn2[C@@H]1O[C@H](CO)[C@@H](O)[C@@H]1F`, for which, in test [2], the Potency entry is “inactive”.

In the case of `CC(C)(S)[C@@H](N)C(=O)O`, the Potency entry in test [2], in test [3] and in test [4] was “inactive” throughout.

On to `CCCCCCCCCCCCCCCCCCN(C)C`, for which the Potency result in test [2], in [3], in test [4] and in test [5] was “inactive” each time.

With `O=C(O)c1ccccc1-c1ccc(C(F)(F)F)cc1`, the Potency result in test [2] and in [3] was “inactive” each time.

As to `CO[C@H]1C[C@@H]2CC[C@@H](C)[C@@](O)(O2)C(=O)C(=O)N2CCCC[C@@H]2C(=O)O[C@H]([C@@H](C)C[C@@H]2CC[C@H](O)[C@H](OC)C2)CC(=O)[C@H](C)C=C(C)[C@@H](O)[C@@H](OC)C(=O)[C@H](C)C[C@H](C)C=CC=CC=C1C`, in test [2], the Potency result is “inactive”. The results for the Potency in test [3] and in [4] were 2.7 nM (active) and 12.2 nM (active), respectively.

With `C=C(C)[C@H]1CN[C@H](C(=O)O)[C@H]1CC(=O)O`, the outcome in [1] and in test [6] was inactive. Further, the Potency result in test [2], in [3], in test [4], in [5], in test [7] and in test [8] was “inactive” each time. Also, in test [9], the Potency result was “inactive”.

In the case of `Cc1nc2ccc(CN(C)c3ccc(C(=O)N[C@@H](CCC(=O)O)C(=O)O)s3)cc2c(=O)[nH]1`, the Potency result in test [2] was “inactive”.

Consider `CC(C)c1cccc(C(C)C)c1O`, for which the result in test [1] and in [6] was inactive. Moreover, the Potency entry in test [2], in test [3], in [4], in test [5], in test [7] and in test [8] was “inactive” each time. Also, the Potency result in [9] was “inactive”.

`O=P1(N(CCCl)CCCl)NCCCO1` (stereo not drawn): the result in test [1] and in [6] was inactive. The Potency result in test [2], in test [3], in [4], in test [5], in test [7] and in test [8] was “inactive” throughout. Besides, the Potency result in test [10] and in [9] was “inactive” each time.

For `CC(=O)NC[C@H]1CN(c2ccc(N3CCOCC3)c(F)c2)C(=O)O1`, the Potency result in [2], in test [3] and in test [4] was “inactive” in each case.

Take `Cc1ncc([N+](=O)[O-])n1CC(C)O` (stereo not drawn): the Potency entry in test [2], in test [3] and in test [4] was “inactive” in each case.

Turning to `O=c1[nH]c(=O)n([C@H]2C[C@H](O)[C@@H](CO)O2)cc1F`, the Potency entry in test [2] was “inactive”.

As to `Cc1ncsc1CCCl`, the outcome in [1] and in test [6] was inactive. Also, the Potency entry in test [2], in [3], in test [4], in [5], in test [7] and in test [8] was “inactive” each time. The Potency entry in [9] is “inactive”.

Take `CC(=O)Nc1c(I)c(NC(C)=O)c(I)c(C(=O)O)c1I`: the Potency result in test [2], in [3], in test [4] and in [5] was “inactive” each time.

With `S=c1nc[nH]c2nc[nH]c12`, the Potency entry in test [2] was “inactive”. In test [3], the Potency is 6110 nM (active).

On to `O=C(O)CCCc1ccc(N(CCCl)CCCl)cc1`, for which the result in test [6] was inactive. In addition, the Potency entry in [2], in test [3], in [4], in test [5], in test [7] and in test [8] was “inactive” in each case. In addition, in test [9], the Potency result is “inactive”.

As to `NCCc1ccc(O)cc1`, the result in [1] and in test [6] was inactive. Besides, the Potency entry in [2], in test [3], in [4], in test [5], in [7] and in test [8] was “inactive” throughout. Further, the Potency entry in test [10] and in test [9] was “inactive” throughout.

Turning to `CCOc1ccc2nc3cc(N)ccc3c(N)c2c1`, the Potency result in [2] is “inactive”.

Turning to `O=C(CCCN1CCC2(CC1)C(=O)NCN2c1ccccc1)c1ccc(F)cc1`, the result in test [6] was inactive. Moreover, the Potency entry in test [2], in test [3], in test [4], in [5], in test [7] and in test [8] was “inactive” each time. The Potency entry in test [9] was “inactive”.

Turning to `CN1C(=O)CCS(=O)(=O)C1c1ccc(Cl)cc1` (stereo not drawn), the outcome in [1] and in test [6] was inactive. Further, the Potency entry in test [2], in [3], in test [4], in test [5], in test [7] and in [8] was “inactive” in each case. The Potency result in test [9] was “inactive”.

As to `CCC1(c2ccc(N)cc2)CCC(=O)NC1=O` (stereo not drawn), the outcome in test [1] and in test [6] was inactive. For the same compound, the Potency entry in test [2], in [3], in test [4], in [5], in test [7] and in [8] was “inactive” in each case. For the same compound, the Potency entry in test [10] and in test [9] was “inactive” throughout.

`Cc1onc(-c2ccccc2)c1C(=O)N[C@@H]1C(=O)N2[C@@H](C(=O)O)C(C)(C)S[C@@H]12`: the Potency result in test [2] and in [3] was “inactive” in each case.

Regarding `CC(C)N(CCC(C(N)=O)(c1ccccc1)c1ccccn1)C(C)C` (stereo not drawn), the result in test [1] and in [6] was inactive. Further, the Potency result in test [2], in [3], in test [4], in test [5], in test [7] and in test [8] was “inactive” in each case. The Potency entry in [10] and in [9] was “inactive” in each case.

Regarding `Nc1nc2ccc(OC(F)(F)F)cc2s1`, the Potency entry in test [2] was “inactive”.

On to `NC(=O)c1cnccn1`, for which the Potency entry in test [2], in test [3] and in test [4] was “inactive” in each case.

Take `CC(C)(C)NCC(O)c1ccccc1Cl` (stereo not drawn): the outcome in test [1] and in [6] was inactive. Further, the Potency entry in test [2], in [3], in [4], in test [5], in test [7] and in test [8] was “inactive” in each case. For the same compound, the Potency result in [10] and in test [9] was “inactive” each time.

Take `CC(C)(C)C1CCC(CC2=C(O)c3ccccc3C(=O)C2=O)CC1` (stereo not drawn): the Potency entry in test [2], in [3] and in test [4] was “inactive” in each case.

Take `CC(C(=O)O)c1ccc2c(c1)CC(=O)c1ccccc1S2` (stereo not drawn): the Potency result in [2] and in [3] was “inactive” each time.

Take `COc1ccc2c(c1OC)C(=O)O[C@H]2[C@@H]1c2cc3c(cc2CCN1C)OCO3`: the outcome in test [1] and in test [6] was inactive. Also, the Potency entry in test [2], in [3], in [4], in test [5], in test [7] and in test [8] was “inactive” in each case. The Potency entry in test [10] and in test [9] was “inactive” in each case.

Consider `COCCCOc1ccnc(CS(=O)c2nc3ccccc3[nH]2)c1C` (stereo not drawn), for which the Potency entry in test [2] and in test [3] was “inactive” in each case.

With `CC(NC(C)(C)C)C(=O)c1cccc(Cl)c1` (stereo not drawn), the result in test [1] and in test [6] was inactive. The Potency entry in [2], in test [3], in test [4], in test [5], in test [7] and in [8] was “inactive” each time. The Potency entry in test [9] was “inactive”.
